# In PubChem BioAssay (EPA / NIEHS):
# Inconclusive results are not listed. The source made the active and inactive calls. How the source made its calls, unless noted: active means hit-call score of the fitted dose curve at least 0.9, where 1 is the maximum; inactive means score below 0.9.
# What was measured:
# [1] = molecular target: Oxysterols receptor LXR-alpha (Homo sapiens) (UniProt Q13133); assay: ATG_LXRa_TRANS: Attagene TRANS-FACTORIAL HepG2 Assay for human Liver X Receptor alpha (LXRa) (AID 2282980; active means hit-call score of the fitted dose curve at least 0.9, where 1 is the maximum); details: HepG2 Attagene TRANS reporter, LXRa transactivation
# Sequence of Oxysterols receptor LXR-alpha (Homo sapiens) (Q13133 whole entry, looked up, the tested form may be a part): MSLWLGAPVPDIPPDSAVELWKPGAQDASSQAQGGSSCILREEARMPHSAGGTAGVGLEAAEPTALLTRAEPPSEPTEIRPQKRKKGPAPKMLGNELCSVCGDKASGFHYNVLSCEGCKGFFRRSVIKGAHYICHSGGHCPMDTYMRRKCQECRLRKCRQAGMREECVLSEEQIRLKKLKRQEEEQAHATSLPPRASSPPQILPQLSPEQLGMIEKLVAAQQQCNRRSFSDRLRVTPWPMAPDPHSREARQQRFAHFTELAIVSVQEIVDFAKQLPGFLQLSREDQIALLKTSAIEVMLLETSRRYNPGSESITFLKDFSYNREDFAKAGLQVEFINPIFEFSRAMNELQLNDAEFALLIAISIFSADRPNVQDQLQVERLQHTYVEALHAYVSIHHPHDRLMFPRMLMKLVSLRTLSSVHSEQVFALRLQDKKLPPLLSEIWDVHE
# Outline: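 In this multiplexed TRANS system, compounds act on HepG2 cells carrying GAL4-UAS reporter units and a receptor-GAL4 fusion for 24 h. Induced reporter RNA is amplified, fluorescently labelled and sized by capillary electrophoresis, with DMSO as baseline.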
# [2] = molecular target: Oxysterols receptor LXR-beta (Homo sapiens) (UniProt P55055); assay: ATG_LXRb_TRANS: Attagene TRANS-FACTORIAL HepG2 Assay for human Liver X Receptor beta (LXRb) (AID 2282981; active means hit-call score of the fitted dose curve at least 0.9, where 1 is the maximum); details: HepG2 Attagene TRANS GAL4-LXRb reporter, mRNA
# Sequence of Oxysterols receptor LXR-beta (Homo sapiens) (P55055 whole entry, looked up, the tested form may be a part): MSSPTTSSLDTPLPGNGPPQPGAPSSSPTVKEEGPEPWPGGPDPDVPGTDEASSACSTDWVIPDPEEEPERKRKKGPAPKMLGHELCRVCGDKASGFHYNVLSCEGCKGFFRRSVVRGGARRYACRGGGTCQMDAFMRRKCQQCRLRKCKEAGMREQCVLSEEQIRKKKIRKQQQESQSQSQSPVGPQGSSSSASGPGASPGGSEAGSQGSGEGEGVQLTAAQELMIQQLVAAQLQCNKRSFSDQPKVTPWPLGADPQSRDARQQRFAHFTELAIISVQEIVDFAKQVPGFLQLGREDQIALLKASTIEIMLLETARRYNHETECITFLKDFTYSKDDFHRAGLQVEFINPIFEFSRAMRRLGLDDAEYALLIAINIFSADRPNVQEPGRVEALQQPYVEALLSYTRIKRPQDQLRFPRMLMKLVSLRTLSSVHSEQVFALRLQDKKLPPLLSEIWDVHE
# Outline: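 Readout: fluorescent reporter mRNA fragments resolved by capillary electrophoresis after RT-PCR. System: transiently transfected human HepG2, exogenous LXRb-Gal4 chimera driving GAL4-UAS reporter, 24 h dosing. Activity fitted upward against DMSO baseline.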
# [3] = ATG_M_06_TRANS: Attagene TRANS-FACTORIAL HepG2 Assay for M06 Transcription Factor (Internal Marker) (AID 2282983; active means hit-call score of the fitted dose curve at least 0.9, where 1 is the maximum;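 further: reporter transcript level by RT-PCR then capillary electrophoresis fluorescence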); details: HepG2 Attagene TRANS M06 internal marker reporter
# Outline: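 Multi-reporter-transfected HepG2, 24 h treatment; reporter transcripts quantified via RT-PCR, primer-extension labelling and CE. DMSO-normalized gain-of-signal fit.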
# [4] = ATG_M_32_TRANS: Attagene TRANS-FACTORIAL HepG2 Assay for M32 Transcription Factor (Internal Marker) (AID 2282984; active means hit-call score of the fitted dose curve at least 0.9, where 1 is the maximum;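 further: transcript level of a background control reporter unit measured by RT-PCR and capillary electrophoresis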); details: HepG2 Attagene TRANS M32 internal marker reporter
# Outline: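 Read-out: fluorescent reporter cDNA fragments resolved by capillary electrophoresis after RT-PCR of total RNA. Transfected HepG2 cells were exposed to chemical for 24 h. Activity scored in the positive direction relative to DMSO.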
# [5] = molecular target: Nuclear receptor subfamily 4 group A member 2 (Homo sapiens) (UniProt P43354); assay: ATG_NURR1_TRANS: Attagene TRANS-FACTORIAL HepG2 Assay for human Nuclear Receptor Related Protein 1 (NURR1) (AID 2282985; active means hit-call score of the fitted dose curve at least 0.9, where 1 is the maximum); details: HepG2 Attagene TRANS reporter, mRNA readout
# Sequence of Nuclear receptor subfamily 4 group A member 2 (Homo sapiens) (P43354 whole entry, looked up, the tested form may be a part): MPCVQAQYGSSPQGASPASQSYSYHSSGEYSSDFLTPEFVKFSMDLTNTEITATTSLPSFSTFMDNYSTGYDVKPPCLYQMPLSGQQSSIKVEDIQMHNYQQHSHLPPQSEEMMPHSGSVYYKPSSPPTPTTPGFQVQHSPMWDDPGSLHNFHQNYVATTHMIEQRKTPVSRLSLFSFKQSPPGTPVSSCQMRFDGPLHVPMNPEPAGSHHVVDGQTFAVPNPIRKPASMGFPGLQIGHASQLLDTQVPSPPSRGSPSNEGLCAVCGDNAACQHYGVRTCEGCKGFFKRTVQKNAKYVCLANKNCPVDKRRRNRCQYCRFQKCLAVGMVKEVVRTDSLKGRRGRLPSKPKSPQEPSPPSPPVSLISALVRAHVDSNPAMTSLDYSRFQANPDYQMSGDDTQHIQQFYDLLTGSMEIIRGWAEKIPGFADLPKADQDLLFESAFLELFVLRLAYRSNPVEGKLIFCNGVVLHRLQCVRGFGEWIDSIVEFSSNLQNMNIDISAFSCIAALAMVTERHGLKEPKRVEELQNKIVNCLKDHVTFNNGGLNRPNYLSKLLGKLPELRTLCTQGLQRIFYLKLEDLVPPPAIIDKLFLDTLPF
# Outline: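 Read-out: reporter mRNA induction by RT-PCR plus capillary electrophoresis with fluorescence detection, after 24 h dosing of transfected HepG2 cells. Exogenous NR-Gal4 chimera activity drives GAL4-UAS reporter; activity fitted upward versus DMSO.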
# [6] = molecular target: Transcriptional activator Myb (Homo sapiens) (UniProt P10242); assay: ATG_Myb_CIS: Attagene CIS-FACTORIAL HepG2 Assay for human Myeloblastosis (Myb) Proto-Oncogene Transcription Factor (AID 2282986); details: HepG2 Attagene CIS-FACTORIAL Myb reporter transcription; actives raise or lower the signal
# Sequence of Transcriptional activator Myb (Homo sapiens) (P10242 whole entry, looked up): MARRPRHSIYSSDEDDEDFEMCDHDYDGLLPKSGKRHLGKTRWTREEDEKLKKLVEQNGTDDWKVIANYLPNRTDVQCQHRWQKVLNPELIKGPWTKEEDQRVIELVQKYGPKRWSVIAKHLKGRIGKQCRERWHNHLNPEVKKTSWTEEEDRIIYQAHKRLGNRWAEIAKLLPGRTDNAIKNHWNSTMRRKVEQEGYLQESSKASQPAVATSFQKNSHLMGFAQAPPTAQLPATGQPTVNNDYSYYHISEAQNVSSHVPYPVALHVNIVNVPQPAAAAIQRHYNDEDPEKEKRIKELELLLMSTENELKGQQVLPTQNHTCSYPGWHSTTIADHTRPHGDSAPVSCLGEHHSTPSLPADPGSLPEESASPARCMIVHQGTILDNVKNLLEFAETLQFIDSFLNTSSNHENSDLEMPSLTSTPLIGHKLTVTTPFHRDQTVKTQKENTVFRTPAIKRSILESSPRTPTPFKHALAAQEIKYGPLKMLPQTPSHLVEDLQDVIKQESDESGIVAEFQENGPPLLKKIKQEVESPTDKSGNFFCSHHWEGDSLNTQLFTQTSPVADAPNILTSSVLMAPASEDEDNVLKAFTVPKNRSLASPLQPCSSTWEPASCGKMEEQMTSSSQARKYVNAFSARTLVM
# Outline: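 Fluorescence signals from capillary electrophoresis of RT-PCR-amplified reporter cDNA give the read-out. Cells: HepG2 transfected with multiple cis-regulated reporter units. Exposure lasts 24 hours; DMSO defines baseline for gain or loss of signal.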
# [7] = molecular target: Nuclear respiratory factor 1 (Homo sapiens) (UniProt Q16656); assay: ATG_NRF1_CIS: Attagene CIS-FACTORIAL HepG2 Assay for human Nuclear Respiratory Factor 1 (NRF1) Orphan Gene (AID 2282987); details: HepG2 NRF1 cis-element reporter, Attagene multiplex; actives raise or lower the signal
# Sequence of Nuclear respiratory factor 1 (Homo sapiens) (Q16656 whole entry, looked up): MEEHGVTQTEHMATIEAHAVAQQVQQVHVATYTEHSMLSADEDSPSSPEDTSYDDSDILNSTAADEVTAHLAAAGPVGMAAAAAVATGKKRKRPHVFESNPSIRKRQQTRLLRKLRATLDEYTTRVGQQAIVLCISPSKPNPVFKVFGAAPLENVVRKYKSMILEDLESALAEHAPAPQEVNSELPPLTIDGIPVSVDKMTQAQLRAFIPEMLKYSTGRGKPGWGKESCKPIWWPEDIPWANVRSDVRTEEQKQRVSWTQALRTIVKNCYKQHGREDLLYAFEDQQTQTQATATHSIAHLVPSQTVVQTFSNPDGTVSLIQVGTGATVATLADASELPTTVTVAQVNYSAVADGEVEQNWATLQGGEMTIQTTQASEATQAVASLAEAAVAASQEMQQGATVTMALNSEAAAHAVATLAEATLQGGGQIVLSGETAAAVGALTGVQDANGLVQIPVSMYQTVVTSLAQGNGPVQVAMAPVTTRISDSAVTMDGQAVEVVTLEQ
# Outline: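 Transcriptional reporter readout, one component of a 52-endpoint multiplexed HepG2 panel. Exposure 24 h; mRNA detected via RT-PCR and fluorescent capillary electrophoresis; fitting in both directions against DMSO.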
# [8] = ATG_NFI_CIS: Attagene CIS-FACTORIAL HepG2 Assay for human Nuclear Factor I (NFI) (AID 2282989); details: HepG2 cis-regulatory reporter, NFI response element transcription; actives raise or lower the signal
# Outline: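 Read-out: reporter mRNA via RT-PCR plus capillary electrophoresis with fluorescence detection. Transiently transfected HepG2 (endogenous TF activity on cis promoters), 24 h compound exposure; gain or loss of signal fitted against DMSO.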
# [9] = molecular target: Myc proto-oncogene protein (Homo sapiens) (UniProt P01106); assay: ATG_Myc_CIS: Attagene CIS-FACTORIAL HepG2 Assay for human Myelocytomatosis (Myc) Proto-Oncogene Transcription Factor (AID 2282990); details: HepG2, Attagene cis-reporter transcription factor activity; actives raise or lower the signal
# Sequence of Myc proto-oncogene protein (Homo sapiens) (P01106 whole entry, looked up, the tested form may be a part): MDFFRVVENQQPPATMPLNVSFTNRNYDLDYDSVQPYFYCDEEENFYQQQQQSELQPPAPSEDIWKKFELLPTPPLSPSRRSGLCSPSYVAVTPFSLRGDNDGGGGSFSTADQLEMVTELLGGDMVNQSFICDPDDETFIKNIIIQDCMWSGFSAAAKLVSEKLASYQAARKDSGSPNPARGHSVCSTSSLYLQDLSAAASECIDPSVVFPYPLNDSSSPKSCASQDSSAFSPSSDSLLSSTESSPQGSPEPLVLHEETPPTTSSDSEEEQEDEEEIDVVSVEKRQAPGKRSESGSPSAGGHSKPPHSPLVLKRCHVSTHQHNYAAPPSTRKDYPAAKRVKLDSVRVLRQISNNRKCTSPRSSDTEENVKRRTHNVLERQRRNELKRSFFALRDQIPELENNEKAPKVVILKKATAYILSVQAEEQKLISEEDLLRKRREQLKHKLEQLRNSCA
# Outline: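 Read-out: fluorescent reporter mRNA fragments resolved by capillary electrophoresis after RT-PCR. Human HepG2 liver cells carried transfected cis-element reporter units and were dosed for 24 h. Gain or loss of signal fitted relative to DMSO baseline.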
# [10] = ATG_NF_kB_CIS: Attagene CIS-FACTORIAL HepG2 Assay for human Nuclear Factor Kappa B (NF-kB) (AID 2282991); details: HepG2 Attagene cis-factorial NF-kB reporter mRNA; actives raise or lower the signal
# Outline: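 HepG2, transient multi-reporter transfection, cis promoter elements (endogenous TFs). 24 h exposure. Total RNA → RT → PCR → 6-FAM label → HpaI → CE. Gain/loss vs DMSO.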
# [11] = ATG_NRF2_ARE_CIS: Attagene CIS-FACTORIAL HepG2 Assay for human Nuclear Factor Erythroid 2 Related Factor 2 (NFR2) response to Antioxidant Response Elements (ARE) (AID 2282992); details: HepG2 Attagene ARE/NRF2 reporter, transcription factor activity; actives raise or lower the signal;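 on AC50: reporter mRNA level measured by RT-PCR and capillary electrophoresis fluorescence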
# Outline: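 Readout: reporter mRNA quantified by RT-PCR plus FAM-labelled primer extension, HpaI digestion and capillary electrophoresis, 24 h after dosing transfected HepG2 cells. Gain or loss of signal is fitted bidirectionally against DMSO baseline.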
# [12] = ATG_Oct_MLP_CIS: Attagene CIS-FACTORIAL HepG2 Assay for human Octamer-Binding Transcription Factor (Oct) (AID 2282993); details: HepG2 Attagene cis-factorial Oct reporter, mRNA; actives raise or lower the signal
# Outline: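 Read-out: reporter mRNA via RT-PCR plus capillary electrophoresis of 6-FAM-labelled fragments. Transiently transfected HepG2, 24 h exposure, endogenous TF activity on cis elements. Gain or loss of signal fitted relative to DMSO.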
# [13] = molecular target: Bile acid receptor (Homo sapiens) (UniProt Q96RI1); assay: ATG_FXR_TRANS: Attagene TRANS-FACTORIAL HepG2 Assay for Farnesoid X Receptor (FXR) (AID 2282979; active means hit-call score of the fitted dose curve at least 0.9, where 1 is the maximum;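 further: hits raise reporter mRNA above DMSO so AC50 marks FXR activation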); details: HepG2 Attagene TRANS FXR-GAL4 reporter transcription
# Sequence of Bile acid receptor (Homo sapiens) (Q96RI1 whole entry, looked up, the tested form may be a part): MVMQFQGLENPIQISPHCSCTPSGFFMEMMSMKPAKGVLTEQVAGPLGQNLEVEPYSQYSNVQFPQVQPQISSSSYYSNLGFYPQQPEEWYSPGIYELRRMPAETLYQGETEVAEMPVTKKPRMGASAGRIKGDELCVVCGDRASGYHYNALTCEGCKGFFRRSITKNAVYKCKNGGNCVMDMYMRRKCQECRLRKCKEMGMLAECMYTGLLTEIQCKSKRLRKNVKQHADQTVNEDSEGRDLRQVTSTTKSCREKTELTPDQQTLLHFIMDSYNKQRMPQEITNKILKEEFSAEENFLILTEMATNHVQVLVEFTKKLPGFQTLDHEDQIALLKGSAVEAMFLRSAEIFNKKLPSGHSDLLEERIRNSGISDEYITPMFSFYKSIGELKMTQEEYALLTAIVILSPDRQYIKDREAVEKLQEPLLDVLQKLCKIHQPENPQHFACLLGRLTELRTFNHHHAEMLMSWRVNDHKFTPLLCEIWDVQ
# Outline: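 After 24 h chemical treatment of transfected HepG2 cells, GAL4-UAS reporter transcripts driven by an exogenous FXR-GAL4 fusion were measured by RT-PCR and capillary electrophoresis. Increases over DMSO were fitted.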
# [14] = molecular target: Hepatocyte nuclear factor 4-alpha (Homo sapiens) (UniProt P41235); assay: ATG_HNF4a_TRANS: Attagene TRANS-FACTORIAL HepG2 Assay for human Hepatocyte Nuclear Factor 4 alpha (HNF4a) (AID 2282982; active means hit-call score of the fitted dose curve at least 0.9, where 1 is the maximum); details: HepG2 HNF4a transactivation reporter, mRNA readout
# Sequence of Hepatocyte nuclear factor 4-alpha (Homo sapiens) (P41235 whole entry, looked up): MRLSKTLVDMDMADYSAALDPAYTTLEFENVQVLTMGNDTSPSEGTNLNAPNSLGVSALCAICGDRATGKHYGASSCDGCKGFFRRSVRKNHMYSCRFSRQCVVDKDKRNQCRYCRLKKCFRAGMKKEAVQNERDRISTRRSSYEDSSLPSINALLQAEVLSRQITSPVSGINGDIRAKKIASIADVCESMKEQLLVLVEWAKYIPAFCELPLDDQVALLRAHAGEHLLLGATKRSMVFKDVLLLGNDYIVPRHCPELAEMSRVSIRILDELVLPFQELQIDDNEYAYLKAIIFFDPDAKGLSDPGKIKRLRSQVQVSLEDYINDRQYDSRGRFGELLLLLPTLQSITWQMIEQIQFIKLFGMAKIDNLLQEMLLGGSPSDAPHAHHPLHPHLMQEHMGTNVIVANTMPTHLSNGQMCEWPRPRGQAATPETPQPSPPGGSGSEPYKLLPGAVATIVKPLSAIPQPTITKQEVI
# Outline: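 Transient MRTU transfection of HepG2, 24 h dosing. Readout: reporter mRNA via RT-PCR + capillary electrophoresis, fluorescence; activity fit upward relative to DMSO control.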
# [15] = molecular target: Cellular tumor antigen p53 (Homo sapiens) (UniProt P04637); assay: ATG_p53_CIS: Attagene CIS-FACTORIAL HepG2 Assay for human p53 Transcription Factor (AID 2282994); details: HepG2 p53 cis-element reporter, Attagene mRNA; actives raise or lower the signal
# Sequence of Cellular tumor antigen p53 (Homo sapiens) (P04637 whole entry, looked up): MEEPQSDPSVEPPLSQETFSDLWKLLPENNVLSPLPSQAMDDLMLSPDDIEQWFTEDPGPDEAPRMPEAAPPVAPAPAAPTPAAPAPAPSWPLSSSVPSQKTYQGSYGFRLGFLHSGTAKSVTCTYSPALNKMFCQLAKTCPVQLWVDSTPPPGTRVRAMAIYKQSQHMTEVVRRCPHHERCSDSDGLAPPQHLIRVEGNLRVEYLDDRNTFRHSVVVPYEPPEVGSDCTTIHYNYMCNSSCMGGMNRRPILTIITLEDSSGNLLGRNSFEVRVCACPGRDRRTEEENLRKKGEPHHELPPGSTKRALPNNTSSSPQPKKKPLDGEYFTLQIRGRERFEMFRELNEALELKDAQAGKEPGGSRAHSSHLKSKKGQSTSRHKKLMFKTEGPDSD
# Outline: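 Read-out: reporter mRNA by RT-PCR plus capillary electrophoresis with fluorescence detection. Human HepG2 liver cells carried transfected multi-reporter cis-element constructs, dosed 24 h. Gain or loss of signal fitted bidirectionally against DMSO control.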
# [16] = BSK_3C_TissueFactor: BioMAP Diversity Plus: 3C Assay for Tissue Factor Biomarker Activity (AID 2282997); details: BioMAP 3C HUVEC, tissue factor biomarker readout; actives raise or lower the signal
# Outline: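 In this endothelial system, HUVEC are treated for 24 h and Tissue Factor is assessed by ELISA, normalised to DMSO.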
# [17] = BSK_3C_uPAR: BioMAP Diversity Plus: 3C Assay for Urokinase-type plasminogen activator receptor (uPAR) Biomarker Activity (AID 2282998); details: BioMAP 3C HUVEC, uPAR biomarker ELISA; actives raise or lower the signal
# Outline: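 HUVEC primary cells; 24 h post-dose; uPAR by ELISA; gain or loss of signal fitted bidirectionally vs DMSO baseline.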
# [18] = BSK_3C_VCAM1: BioMAP Diversity Plus: 3C Assay for Vascular cell adhesion molecule 1 (VCAM1) Biomarker Activity (AID 2282999); details: BioMAP 3C HUVEC, VCAM1 ELISA, cytokine-stimulated; actives raise or lower the signal
# Outline: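 HUVEC primary cells, 24 h compound exposure; VCAM-1 by ELISA; gain/loss of signal fitted bidirectionally vs DMSO baseline.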
structure (smiles),measurement,setting,value
CC(C)CCOCc1ccccc1,outcome,[1],inactive
same,outcome,[2],inactive
same,outcome,[3],inactive
same,outcome,[4],inactive
same,outcome,[5],inactive
same,outcome,[6],inactive
same,outcome,[7],inactive
same,outcome,[8],inactive
same,outcome,[9],inactive
same,outcome,[10],inactive
same,outcome,[11],inactive
same,outcome,[12],inactive
CC(C=O)c1ccccc1 (stereo unspecified),outcome,[13],inactive
same,outcome,[14],inactive
same,outcome,[3],inactive
same,outcome,[5],inactive
same,outcome,[6],inactive
same,outcome,[7],inactive
same,outcome,[8],inactive
same,outcome,[9],inactive
same,outcome,[10],inactive
same,outcome,[11],inactive
same,outcome,[12],inactive
same,outcome,[15],inactive
Cc1ccccc1CCO,outcome,[13],inactive
same,outcome,[14],inactive
same,outcome,[4],inactive
same,outcome,[6],inactive
same,outcome,[7],inactive
same,outcome,[8],inactive
same,outcome,[9],inactive
same,outcome,[10],inactive
same,outcome,[11],inactive
same,outcome,[12],inactive
same,outcome,[15],inactive
C=CCCCCCCCCOC(C)=O,outcome,[13],inactive
same,outcome,[14],inactive
same,outcome,[5],inactive
same,outcome,[6],inactive
same,outcome,[7],inactive
same,outcome,[8],inactive
same,outcome,[9],inactive
same,outcome,[11],inactive
same,outcome,[12],inactive
CCCCC/C=C\C/C=C\CCCCCCCC(=O)O,outcome,[13],inactive
same,outcome,[14],inactive
same,outcome,[3],inactive
same,outcome,[4],inactive
same,outcome,[6],inactive
same,outcome,[7],inactive
same,AC50,[8],163 µM (active)
same,outcome,[9],inactive
same,AC50,[11],51.6 µM (active)
same,outcome,[15],inactive
CCCCOCC(C)O (stereo unspecified),outcome,[1],inactive
same,outcome,[14],inactive
same,outcome,[3],inactive
same,outcome,[5],inactive
same,outcome,[6],inactive
same,outcome,[7],inactive
same,outcome,[8],inactive
same,outcome,[9],inactive
same,outcome,[10],inactive
same,outcome,[11],inactive
same,outcome,[12],inactive
same,outcome,[15],inactive
N#Cc1ccc(C2CCCc3cncn32)cc1 (stereo unspecified),outcome,[1],inactive
same,outcome,[14],inactive
same,outcome,[3],inactive
same,outcome,[4],inactive
same,outcome,[5],inactive
same,outcome,[7],inactive
same,outcome,[8],inactive
same,outcome,[9],inactive
same,outcome,[10],inactive
same,outcome,[11],inactive
same,outcome,[12],inactive
same,outcome,[15],inactive
CCOB(OCC)OCC,outcome,[13],inactive
same,outcome,[3],inactive
same,outcome,[4],inactive
same,outcome,[6],inactive
same,outcome,[7],inactive
same,outcome,[8],inactive
same,outcome,[9],inactive
same,outcome,[10],inactive
same,outcome,[11],inactive
same,outcome,[15],inactive
CCCC/C=C/C=C\C=O,outcome,[13],inactive
same,outcome,[2],inactive
same,outcome,[4],inactive
same,outcome,[6],inactive
same,outcome,[7],inactive
same,outcome,[8],inactive
same,outcome,[9],inactive
same,AC50,[10],63.8 µM (active)
same,AC50,[11],41.3 µM (active)
same,outcome,[12],inactive
same,AC50,[15],165 µM (active)
CC(CC=O)CC(C)(C)C (stereo unspecified),outcome,[1],inactive
same,outcome,[2],inactive
same,outcome,[5],inactive
same,outcome,[6],inactive
same,outcome,[7],inactive
same,outcome,[8],inactive
same,outcome,[9],inactive
same,outcome,[11],inactive
same,outcome,[12],inactive
same,outcome,[15],inactive
Oc1c(Cl)cc(Cl)c(Cl)c1Cl,outcome,[1],inactive
same,outcome,[2],inactive
same,outcome,[14],inactive
same,outcome,[3],inactive
same,outcome,[6],inactive
same,outcome,[7],inactive
same,outcome,[8],inactive
same,outcome,[9],inactive
same,outcome,[10],inactive
same,AC50,[11],27.1 µM (active)
same,AC50,[12],100 µM (active)
same,outcome,[15],inactive
same,AC50,[16],23.8 µM (active)
same,AC50,[17],20 µM (active)
same,AC50,[18],20 µM (active)
C=CC(=O)NC(C)(C)C,outcome,[2],inactive
same,outcome,[14],inactive
same,outcome,[3],inactive
same,outcome,[5],inactive
same,outcome,[6],inactive
same,outcome,[7],inactive
same,outcome,[8],inactive
same,outcome,[9],inactive
same,outcome,[10],inactive
same,AC50,[11],28 µM (active)
same,outcome,[16],inactive
same,outcome,[17],inactive
same,outcome,[18],inactive
C=C(C)[C@@H]1CC=C(C)CC1,outcome,[2],inactive
same,outcome,[3],inactive
same,outcome,[5],inactive
same,outcome,[6],inactive
same,outcome,[7],inactive
same,outcome,[8],inactive
same,outcome,[9],inactive
same,outcome,[11],inactive
same,outcome,[12],inactive
same,outcome,[15],inactive
CC(CC(C)C)=NO,outcome,[3],inactive
same,outcome,[6],inactive
same,outcome,[7],inactive
same,outcome,[8],inactive
same,outcome,[9],inactive
same,outcome,[10],inactive
same,outcome,[11],inactive
same,outcome,[12],inactive
same,outcome,[15],inactive
